ELG1 repair inh: blocks ELG1-dependent DNA repair in HEK293T cells. HEK293T ELG1-luciferase reporter, luminescence, 16 h; DNA damage induced by 5-fluorouridine. Potency, µM (highest dose often 46.1 µM), for the others: top-dose activity change, negative = inhibition, hits mostly inhibitors. 330,000 tested, 2.3% active. AID 504467; note: % is set by controls: 0 for no effect and ±100 for the full control effect; nearly all actives have a fitted effect of over 55% in size
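Overnight (16 hr) co-exposure of 2,000 cells/well to 5-fluorouridine and compound at 37 °C preceded detection. Luciferase was quantified via ONE-Glo luminescence; loss of signal denotes inhibition.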
NPC1 prom act: activators of NPC1 promoter. Huh7 NPC1 promoter luciferase reporter, 24 h. AID 485313. 320,000 tested, 2.4% active. Potency, µM (highest dose often 9.22 µM), for inactives: at the top dose activation, hits mostly activators; note: % of control where 0% means no effect; nearly all actives have a fitted effect of over 60% in size
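Huh7 cells stably carrying NPC1 promoter–luciferase, plated in Opti-MEM with 10% FBS for 2 h, were exposed to compound in DMSO for 24 h at 37 °C; luciferase reagent was added for 10 min and luminescence read.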
ELG1 genotoxic: inducers of genotoxicity in HEK293T ELG1-luciferase cells | HEK293T ELG1-luciferase reporter, luminescence, 16 h | Potency, µM (top dose mostly 46 µM), without a hit: top-dose activity change, positive = activation, usual class: activators | 330,000 tested, 1.3% active; note: % of control where 0% means no effect; nearly all actives have a fitted effect of over 60% in size
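Screening used a luciferase reporter fused to human ELG1 in HEK293T cells. Luminescence was read on a CCD plate imager after 16 hr exposure and 30 min ONE-Glo incubation.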
SMN2 splice enh: SMN2 splice variant enhancement. HEK293 SMN2-luciferase splicing reporter, luminescence, 30-36 h. Potency, µM (titrated, usually from 46.1 µM), without a hit: at the top dose activity change, positive = activation, most hits filed as activators. 210,000 tested, 2.8% active. AID 1458; note: % of control where 0% means no effect; nearly all actives have a fitted effect of over 55% in size
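qHTS luciferase splicing reporter: luminescence rises when SMN2 exon 7 is included in transfected HEK293 cells. Compound exposure lasted 30-36 h at 37C, with 4.5 mM final sodium butyrate as control, followed by a ONE-Glo read.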
Rab9 promoter act: activates the Rab9 promoter; Huh7 Rab9 promoter-luciferase reporter, luminescence, 24 h; Potency, µM (titrated, usually from 9.22 µM), for inactives: at the top dose activation, negative = inhibition, most hits filed as activators; AID 485297; 320,000 tested, 2.8% active; note: % of control where 0% means no effect; nearly all actives have a fitted effect of over 60% in size
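Measured in stably transfected Huh7 cells bearing a Rab9 promoter–luciferase construct: 24 h compound treatment at 37 °C, followed by luminescence detection.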
FLuc counter: firefly luciferase modulation, counter-screen for miR-21 project | P08659 | purified FLuc, Km substrates, luminescence inhibition | Potency, µM (series often up to 57.5 µM), for the others: top-dose activity change, negative = inhibition, usual class: inhibitors | 360,000 tested, 6.9% active;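 note: plate controls were vehicle for no effect and reference inhibitor for full effect; nearly all actives have a fitted effect of over 55% in size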
Target sequence (P08659 whole entry, looked up): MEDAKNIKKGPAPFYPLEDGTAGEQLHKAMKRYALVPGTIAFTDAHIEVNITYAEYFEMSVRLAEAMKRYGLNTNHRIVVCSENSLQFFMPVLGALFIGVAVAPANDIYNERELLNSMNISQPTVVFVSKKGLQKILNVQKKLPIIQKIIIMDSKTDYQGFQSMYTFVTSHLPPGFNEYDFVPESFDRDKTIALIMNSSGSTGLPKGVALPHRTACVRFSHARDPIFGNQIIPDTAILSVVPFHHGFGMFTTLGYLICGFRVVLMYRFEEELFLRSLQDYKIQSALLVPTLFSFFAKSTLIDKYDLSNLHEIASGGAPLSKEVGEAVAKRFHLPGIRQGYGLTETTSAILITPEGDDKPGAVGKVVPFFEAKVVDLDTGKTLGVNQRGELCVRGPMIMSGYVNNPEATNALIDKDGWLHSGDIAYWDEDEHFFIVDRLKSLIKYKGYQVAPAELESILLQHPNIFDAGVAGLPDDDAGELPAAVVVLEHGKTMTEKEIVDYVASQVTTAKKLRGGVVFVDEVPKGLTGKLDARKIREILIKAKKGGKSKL
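Purified P. pyralis luciferase (10nM final) with 10uM D-luciferin and 10uM ATP (Km levels) in 50mM Tris acetate pH 7.5, 10mM Mg acetate, 0.01% Tween-20, 0.05% BSA; qHTS 6-point titration, ~60 µM downward; luminescence read.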
An asterisk follows results filed as active; ? = inconclusive; · = not tested or not shown; [ ] = another dose, or the depositor's remark. This is a sample that favours compounds with a hit; in the whole collection about 9.2% have one here. Calls come from the whole dose curve; as a rule, active = well fitted curve in the direction sought with a large enough effect; inconclusive = small, poorly fitted or top-dose-only effect, or another doubt; inactive = no such curve, though single readings can be large; an effect the other way counts as inactive or inconclusive. Potency is the fitted concentration of half-maximal effect.

SMILES	ELG1 repair inh	NPC1 prom act	ELG1 genotoxic	SMN2 splice enh	Rab9 promoter act	FLuc counter
CCOc1ccc(N(C)C(CNS(=O)(=O)c2ccccc2)c2ccccc2)cc1 (stereo not given)	·	·	·	-27%	·	-1%
Cc1ccc(NC(=O)Nc2ccc3c(c2)nc(C)n3C)cc1	?	1.4µM*	?	·	0.5µM*	3µM*
Cc1ccc(C(=O)OCc2cc(=O)n3nc(-c4cccs4)sc3n2)cc1	·	·	·	·	·	-2%
CNC(=O)c1cc2c(ccc3ccccc32)o1	?	?	?	29%	?	19µM*
CCN(c1ccccc1)c1nnc(NC(=O)Nc2ccc(C)cc2)s1	·	·	·	·	·	1%
COc1ccc(CN(Cc2ccco2)c2cnc(S(C)(=O)=O)nc2C(=O)Nc2ccc(F)cc2)cc1	·	·	·	·	·	1%
COc1ccc(NCc2cc3ccc(OC)cc3n(CC(=O)Nc3cccc(OC)c3)c2=O)cc1	·	·	·	·	·	-6%
CC1CCN(c2nc3ccc(C(=O)NCCCN4CCCCC4)cc3s2)CC1	?	?	?	·	-40%	?
C=CCSc1nc2ccccc2c(=O)[nH]1	30%	1%	7%	12%	-18%	-5%
Cc1ccc(Nc2nnc(SCC(=O)NC3CC3)s2)cc1	?	0%	4%	·	6%	7.6µM*
CC(C)n1nc(C(=O)Nc2ccc3c(c2)OCO3)c2ccccc2c1=O	?	12%	17%	·	18%	?
Cc1ccccc1-c1noc(-c2ccccc2C(=O)NCC2CCCO2)n1 (stereo not given)	0%	1%	-8%	·	-1%	15µM*
CC(OC(=O)C1=COCCO1)C(=O)NC1(C#N)CCCCC1 (stereo not given)	7%	·	2%	·	·	·
O=C1NC(=S)N(C(=O)c2ccc(F)cc2)/C1=C/c1ccccc1	-1%	1%	3%	-21%	0%	?
CCn1nc(NC(=O)c2ccccn2)c2cc3cc(C)ccc3nc21	?	18%	-1%	19%	3%	9.5µM*
c1ccc(-n2ncc3c(NCc4ccco4)ncnc32)cc1	?	?	10µM*	·	?	24µM*
N#Cc1cc(C#N)c(SCC(=O)N2CC(=O)Nc3ccccc32)nc1N	12µM*	-10%	0%	·	2%	-1%
O=C(O)[C@H](C1NCCS1)N1C(=O)c2ccccc2C1=O (stereo not given in full)	·	·	·	-11%[9.22 µM]	·	·
Cc1cc(NC(=O)c2nn(C)c(C)c2Br)no1	?	?	?	·	2.8µM*	?
CC1(C)NC(=O)N(CCCCOc2ccc3ccccc3c2Cl)C1=O	?	?	?	-12%	16%	21µM*
NC(=O)c1ccccc1-c1nc(-c2ccccc2)no1	?	?	?	21%	?	24µM*
COc1ccc(C(=O)Nc2cccc(/C(C)=N\NC(=O)c3ccoc3C)c2)cc1OC	?	12%	-11%	·	16%	17µM*
Clc1cccc(Cl)c1Cn1ccc(C2CC2)n1	?	?	?	?	3.2µM*	12µM*
Cc1ccc(NC(=S)N2CCC(c3ccccc3)C2)c(Cl)c1 (stereo not given)	?	0.5µM*	2.3µM*	11µM*	0.28µM*	1.5µM*
COc1cccc(C(=O)Nc2cccc3ccccc23)c1OC	?	19%	2%	·	26%	?
COc1cc(-c2nn3c(-c4ccccc4)nnc3s2)cc(OC)c1OC	?	14%	-3%	-3%	-3%	6%
Cc1ccc(NC(=O)/C=C2\NC(=O)CS2)cc1	?	3.5µM*	23µM*	·	3.2µM*	7.6µM*
O=C(Nc1ccc(F)cc1F)c1cc(CN2CCOCC2)on1	·	·	·	·	·	2%
COc1cc(NC(=S)NC(=O)c2ccco2)ccc1NC(=O)C(C)C	?	8%	9%	18%	21%	?

Assay outcomes: PubChem, National Center for Advancing Translational Sciences (NCATS)
